# Results: PubChem BioAssay AID743100 (Vanderbilt Specialized Chemistry Center, 2013)
# Values without a mark were called inactive. Activity calls are given as the source filed them.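 Rule for the calls: active = calcium response above 60% of the acetylcholine maximum at human M5, as a positive modulator; inactive = the rest.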
# Target: Muscarinic acetylcholine receptor M5 (Homo sapiens) (UniProt P08912)
# Assay: potentiators of ACh response at human M5 – cell-based, single concentration, CHO-K1 hM5, calcium flux (AID 743100)
# Conditions: CHO-K1 hM5, Fluo-4 calcium flux, ACh EC20, hits give high values; at 10 µM unless noted
# Chain of Muscarinic acetylcholine receptor M5 (Homo sapiens) (P08912 whole entry, looked up): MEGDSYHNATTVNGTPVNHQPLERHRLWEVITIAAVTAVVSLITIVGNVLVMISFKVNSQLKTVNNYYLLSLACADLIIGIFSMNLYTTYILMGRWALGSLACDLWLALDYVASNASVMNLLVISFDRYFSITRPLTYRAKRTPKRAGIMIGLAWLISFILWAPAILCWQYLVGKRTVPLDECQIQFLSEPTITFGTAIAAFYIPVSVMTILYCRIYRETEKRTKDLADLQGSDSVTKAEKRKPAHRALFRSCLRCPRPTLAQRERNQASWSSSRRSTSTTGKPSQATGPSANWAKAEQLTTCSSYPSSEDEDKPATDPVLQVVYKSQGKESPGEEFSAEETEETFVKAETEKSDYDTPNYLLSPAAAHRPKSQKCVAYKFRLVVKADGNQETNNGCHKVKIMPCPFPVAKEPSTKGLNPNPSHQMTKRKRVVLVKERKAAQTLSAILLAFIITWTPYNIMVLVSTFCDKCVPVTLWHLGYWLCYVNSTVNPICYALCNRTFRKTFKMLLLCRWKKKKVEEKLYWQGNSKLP
row,SMILES,% ACh max response
1,CCN(Cc1ccccc1)C(=O)C1CCN(S(=O)(=O)c2ccccc2OC)CC1,28.1% [at 30 µM]
2,CCN(Cc1ccccc1)C(=O)C1CCN(S(=O)(=O)c2ccccn2)CC1,36.4%
3,CCN(Cc1ccccc1)C(=O)C1CCN(S(=O)(=O)c2ccc3c(c2)OCO3)CC1,62.9% (active)
4,CCN(Cc1cccc(OC)c1)C(=O)C1CCN(S(=O)(=O)c2ccc3cn[nH]c3c2)CC1,74.2% (active)
5,CCN(C(=O)C1CCN(S(=O)(=O)c2ccc3c(c2)CCC3)CC1)[C@H](C)c1ccccc1,91.5% (active)
6,CCN(Cc1ccccc1)C(=O)C1CCN(S(=O)(=O)c2ccccc2C#N)CC1,24% [at 30 µM]
7,CCN(Cc1ccccc1)C(=O)C1CCN(S(=O)(=O)c2cccnc2)CC1,34.5%
8,CCN(Cc1cccnc1)C(=O)C1CCN(S(=O)(=O)c2ccc3cn[nH]c3c2)CC1,19.8%
9,CCN(Cc1ccccc1C#N)C(=O)C1CCN(S(=O)(=O)c2ccc3cn[nH]c3c2)CC1,36.8%
10,CCN(C(=O)C1CCN(S(=O)(=O)c2ccc(-n3cccn3)cc2)CC1)[C@H](C)c1ccccc1,97.5% (active)
11,O=C(NCc1ccccc1)C1(Cc2ccccc2)CCN(S(=O)(=O)c2ccc3occc3c2)CC1,20.1%
12,CC(=O)N(Cc1ccccc1)CC1CCN(S(=O)(=O)c2ccc(OC(F)(F)F)cc2)CC1,6.72%
13,CCN(Cc1ccccc1)C(=O)C1CCN(S(=O)(=O)c2ccccc2C)CC1,28.6% [at 30 µM]
14,O=C1N(Cc2ccccc2C(F)(F)F)CCCC12CCN(S(=O)(=O)c1ccc3[nH]ncc3c1)CC2,22.6%
15,CCN(Cc1ccccc1)C(=O)C1CCN(S(=O)(=O)Cc2ccc(Br)cc2)CC1,26.2% [at 30 µM]
16,CCN(Cc1ccncc1)C(=O)C1CCN(S(=O)(=O)c2ccc3cn[nH]c3c2)CC1,22.4%
17,CCN(Cc1ccccc1)C(=O)C1CCN(S(=O)(=O)c2cnc[nH]2)CC1,33.7% [at 30 µM]
18,CC1c2ccccc2CCN1C(=O)C1CCN(S(=O)(=O)c2ccc3cn[nH]c3c2)CC1 (stereo unspecified),36.3%
19,O=C(C1CCN(S(=O)(=O)c2ccc3[nH]ncc3c2)CC1)N1Cc2ccccc2C1,32.5%
20,CCN(Cc1ccccc1)C(=O)C1CCN(S(=O)(=O)c2ccc3cn[nH]c3c2)CC1,83.1% [at 30 µM] (active)
21,CCN(Cc1ccc(OC(F)(F)F)cc1)C(=O)C1CCN(S(=O)(=O)c2ccc3cn[nH]c3c2)CC1,40.8%
